In PubChem BioAssay (NCI):
Several values for one entry are separate records, joined by “and”; a condition that tells them apart may be missing. Equal values may be shown once. This is part of a sample that, as a whole, favours compounds with a hit. Of some 79,000 tested, about 15% had one in any assay. Some compounds were tested as several samples or in several runs, with calls that do not always agree. Activity calls are given as the source filed them. No stated cut-off is given here; in the data, active means growth inhibition above about 70%; inactive means the rest.

Key:
[1] = NCI Yeast Anticancer Drug Screen. Data for the rad50 strain (AID 155);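 further: 0% = growth of vehicle-only cultures of the same strain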; settings: S. cerevisiae rad50 strain growth inhibition, stronger effect = higher value
In short: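 Cells are treated with compound, grown, and their growth is then scored against vehicle-only cultures of the same repair-deficient yeast strain.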

[2] = NCI Yeast Anticancer Drug Screen. Data for the mec2-1 strain (AID 157); settings: S. cerevisiae mec2-1 strain, stronger effect = higher value
In short: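 Readout is yeast growth inhibition, normalised to vehicle-treated controls, in the mec2-1 strain exposed to compound.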

[3] = NCI Yeast Anticancer Drug Screen. Data for the sgs1 mgt1 strain (AID 161);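 further: 0% = growth of cultures given vehicle only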; settings: S. cerevisiae sgs1 mgt1 strain, stronger effect = higher value
In short: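 Growth of a repair-deficient yeast mutant was monitored after compound treatment and expressed as inhibition relative to vehicle-treated cultures.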

[4] = NCI Yeast Anticancer Drug Screen. Data for the cln2 rad14 strain (AID 165);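 further: 0% = growth equal to vehicle treated cultures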; settings: S. cerevisiae cln2 rad14 strain, stronger effect = higher value
In short: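 Relative to vehicle controls, growth inhibition of compound-treated cln2 rad14 yeast was recorded.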

[5] = NCI Yeast Anticancer Drug Screen. Data for the bub3 strain (AID 167); settings: S. cerevisiae bub3 mutant strain, stronger effect = higher value
In short: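 Part of a panel of yeast mutants defective in DNA damage repair or cell cycle regulation. Each strain is grown with compound, and inhibition is calculated relative to solvent-treated cultures.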

[6] = NCI Yeast Anticancer Drug Screen. Data for the mlh1 rad18 strain (AID 175); settings: S. cerevisiae mlh1 rad18 strain growth inhibition, stronger effect = higher value
In short: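 Test agents were incubated with a yeast strain of defined genotype (DNA damage repair defect). Inhibition of growth was derived by comparison with vehicle-exposed cultures.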

[7] = at 5.0 µM (retest, dose inferred, filed as 0.5)
[8] = at 50.0 µM (retest, dose inferred, filed as 5.0)

Structure (SMILES)	growth inhibition [1, 7]	growth inhibition [1, 8]	growth inhibition ([1]; at 50.0 µM)	growth inhibition [2, 7]	growth inhibition [2, 8]	growth inhibition ([2]; at 50.0 µM)	growth inhibition [3, 7]	growth inhibition [3, 8]	growth inhibition ([3]; at 50.0 µM)	growth inhibition [4, 7]	growth inhibition [4, 8]	growth inhibition ([4]; at 50.0 µM)	growth inhibition [5, 7]	growth inhibition [5, 8]	growth inhibition ([5]; at 50.0 µM)	growth inhibition [6, 7]	growth inhibition [6, 8]	growth inhibition ([6]; at 50.0 µM)
O=C(COc1ccc(Cl)cc1Cl)Nc1cccc(C(F)(F)F)c1	-4% (inactive)	-3% (inactive)	-4.5% (inactive)	-18% (inactive)	-25% (inactive)	7.95% (inactive)	-3% (inactive)	-2% (inactive)	9.65% (inactive)	-3% (inactive)	-13% (inactive)	41.9% (inactive)	12% (inactive)	0% (inactive)	1% (inactive)	1% (inactive)	10% (inactive)	-0.4% (inactive)
C/C(=N\O)c1cc(Br)cc([N+](=O)[O-])c1O	1% (inactive)	14% (inactive)	6.45% (inactive)	7% (inactive)	35% (inactive)	4.15% (inactive)	3% (inactive)	27% (inactive)	4.95% (inactive)	13% (inactive)	11% (inactive)	39% (inactive)	4% (inactive)	10% (inactive)	8.3% (inactive)	5% (inactive)	25% (inactive)	14.8% (inactive)
O=C(Nc1cccc2c(OC(=O)C(Cl)Cl)c(N=Nc3ccc(S(=O)(=O)Nc4nccs4)cc3)cc(N=Nc3ccc(S(=O)(=O)Nc4nccs4)cc3)c12)C(Cl)Cl (tested in a mixture with another compound)	93% (active) and 21% (inactive)	6% (inactive) and 87% (active)	71.8% (active) and 25.1% (inactive)	95% (active) and 10% (inactive)	39% (inactive) and 90% (active)	62% (inactive) and 38.1% (inactive)	94% (active) and 19% (inactive)	29% (inactive) and 88% (active)	67.2% (inactive) and 18.3% (inactive)	93% (active) and 29% (inactive)	34% (inactive) and 88% (active)	56.5% (inactive) and 31.9% (inactive)	90% (active) and 22% (inactive)	41% (inactive) and 88% (active)	50.2% (inactive) and 47.1% (inactive)	85% (active) and 35% (inactive)	-14% (inactive) and 83% (active)	81.3% (active) and 39.8% (inactive)
CCN(CC)c1ccc(NC(C(=O)c2ccccc2)c2ccccc2)cc1 (stereo unspecified)	99% (active) and 2% (inactive)	99% (active) and 46% (inactive)	99.4% (active) and 54.9% (inactive)	97% (active) and 2% (inactive)	99% (active) and 30% (inactive)	98.9% (active) and 37.1% (inactive)	100% (active) and 8% (inactive)	100% (active) and 83% (active)	99.2% (active) and 81.2% (active)	98% (active) and 0% (inactive)	99% (active) and 7% (inactive)	98.7% (active) and 42.6% (inactive)	100% (active) and 2% (inactive)	99% (active) and 44% (inactive)	99.2% (active) and 53.5% (inactive)	99% (active) and 2% (inactive)	99% (active) and 46% (inactive)	98.5% (active) and 68.2% (inactive)
CC(=O)OCC(=O)[C@H]1CC[C@H]2[C@@H]3CC=C4C[C@@H](O)CC[C@]4(C)[C@H]3CC[C@]12C	54% (inactive)	91% (active)	89.8% (active)	33% (inactive)	91% (active)	-5.65% (inactive)	60% (inactive)	94% (active)	48.5% (inactive)	18% (inactive)	95% (active)	55.8% (inactive)	23% (inactive)	91% (active)	-17.4% (inactive)	65% (inactive)	95% (active)	81.1% (active)
O=C(O)c1ccc2c(c1)Cc1cc([N+](=O)[O-])ccc1-2	-3% (inactive)	88% (active)	70.1% (active)	-7% (inactive)	72% (active)	13.4% (inactive)	7% (inactive)	85% (active)	64% (inactive)	-92% (inactive)	83% (active)	34.6% (inactive)	-10% (inactive)	0% (inactive)	14% (inactive)	4% (inactive)	82% (active)	73% (active)
CNC(=O)OCCN1c2ccccc2Sc2ccccc21	-22% (inactive)	93% (active)	89.5% (active)	-9% (inactive)	68% (inactive)	92% (active)	8% (inactive)	91% (active)	93.3% (active)	-1% (inactive)	82% (active)	90.3% (active)	0% (inactive)	95% (active)	92% (active)	-9% (inactive)	92% (active)	91.5% (active)
